Columns and labels:
Assay type in all cases: functional
[1] = system: Plasmodium falciparum; test: GSK_TCMDC: Inhibition of Plasmodium falciparum 3D7 in whole red blood cells, using parasite LDH activity as an index of growth. Test compounds present at 2uM
[2] = system: Plasmodium falciparum; test: GSK_TCMDC: Inhibition of Plasmodium falciparum Dd2 in whole red blood cells, using parasite LDH activity as an index of growth. Test compounds present at 2uM
[3] = system: HepG2; test: GSK_TCMDC: Percent inhibition of human HepG2 cell line. Test compounds present at 10uM.

SMILES | Inhibition [1] [%] | Inhibition [2] [%] | Inhibition [3] [%]
N=C(N)NCCN(Cc1ccccc1)c1ccccc1 | 100 | 98 | 8
CCNc1cc(CC)nc(Nc2ccc(C)cc2)n1 | 100 | 24 | 22
O=C(CCc1c[nH]cn1)Nc1cccc(-c2ccc(-c3nc4cc(F)ccc4[nH]3)s2)c1 | 100 | 69 | 17
COc1ccc(C(=O)CCC(=O)N(Cc2ccc(-c3ccc(CNCCc4ccc(S(C)(=O)=O)cc4)cn3)cc2)Cc2ccc3c(c2)OCO3)cc1F.O=C(O)C(F)(F)F | 95 | 41 | 13
COc1ccc2c(=O)c(-c3ccc(OC(F)(F)F)cc3)c(C)[nH]c2c1 | 97 | 96 | 0
Cc1cc(-c2ccc(CNC3CCN(C)CC3)cc2)ccc1S(=O)(=O)NCc1ccccc1.O=C(O)C(F)(F)F | 100 | 97 | 52
N#Cc1cccc(C(=O)Nc2ccc(-c3cccc(CN4CCC(O)CC4)c3)cc2)c1.O=C(O)C(F)(F)F | 100 | 68 | 33
Nc1cnc(C#Cc2cc3ncnc(N(CCN4CCOCC4)c4ccc(OCc5cccc(F)c5)c(Cl)c4)c3s2)cn1 | 87 | 57 | 0
CCc1ccc(C2CCN(CCCCNC(=O)c3ccc(-c4ccc(C(F)(F)F)cc4)cc3)CC2)c(OCCO)c1.Cl | 100 | 69 | 82
Nc1nccc2ccc(-c3ccsc3)cc12.O=C(O)C(F)(F)F | 100 | 89 | 38
O=[N+]([O-])c1ccc(Nc2nc(NCc3ccccc3)nc(N/N=C/c3ccccc3[N+](=O)[O-])n2)cc1 | 100 | 99 | 18
CCNC(=O)N1CCc2ccc(Oc3nc(NCc4ccccc4OC)ncc3C)cc2CC1.O=C(O)C(F)(F)F | 83 | 76 | 0
CCN(CC)CCCC(C)Nc1cc(C)nc2cc(Cl)ccc12 (stereo not drawn) | 100 | 7 | 9
Cl.Nc1ncc(Cc2cc(Cl)c(N)c3ncccc23)c(N)n1 | 89 | 95 | 5
Cc1cc(CNC(=O)[C@H](CC2CCCCC2)Nc2ccc(C#N)c3ccccc23)c(C(F)(F)F)o1.O=C(O)C(F)(F)F | 87 | 55 | 13
CC(C)C(NC(=O)Cc1cccc2ccccc12)C(=O)Nc1cccc(C#N)c1 (stereo not drawn) | 92 | 91 | 0
Cc1nc(N)nc(N)c1OCc1ccc(Cl)c(Cl)c1.Cl | 97 | 5 | 14
O=C(O)C(F)(F)F.O=C1CCCN1CCCNCc1ccc(-c2cccc(-c3nc4cc(C(F)(F)F)ccc4[nH]3)c2)cc1 | 100 | 98 | 14
O=C(CC(=O)Nc1cc(Cl)cc(Cl)c1)Nc1cc(Cl)cc(Cl)c1 | 95 | 96 | 0
CN1CCCN(Cc2ccc(-c3ccc(NC(=O)c4cccc(Cl)c4)cc3)cc2)CC1.O=C(O)C(F)(F)F | 95 | 64 | 55
CNCCNc1nccc(N2CCc3ncnc(Nc4ccc(OCc5cccc(F)c5)c(Cl)c4)c3C2)n1 | 100 | 98 | 30

SMILES | Inhibition [1] [%] | Inhibition [2] [%] | Inhibition [3] [%]
O=C(NCc1cccs1)[C@H](Cc1ccccc1)Nc1ccnc(NCCc2ccc(F)cc2)n1.O=C(O)C(F)(F)F | 85 | 52 | 1
CC(=NNC(=N)N)C(=O)Nc1ccc(Cl)c(Cl)c1.O=S(=O)(O)O | 100 | 97 | 0
NC1CCN(Cc2ccc(-c3cccc(-c4nc5cc(F)ccc5[nH]4)c3)cc2)C1.O=C(O)C(F)(F)F (stereo not drawn) | 100 | 16 | 47
CC(=O)Nc1cccc(C(=O)Nc2cccc(-c3ccc(-c4nc5cc(C(F)(F)F)ccc5[nH]4)s3)c2)c1 | 98 | 46 | 80
Cc1ccc(Cn2nc(Cl)c(N3CCCNCC3)cc2=O)cc1NC(=O)Nc1ccc(-c2ccccc2)cc1.O=C(O)C(F)(F)F | 100 | 55 | 90
Cl.N#Cc1cccc(C(O)C2CN(CCC3CCCCC3)CCC2(O)c2ccccc2)c1 (stereo not drawn) | 98 | 100 | 0
CC(C)(C)c1ccc(NC(=O)c2ccc(CN3CCCN(Cc4cccc(Cl)c4)CC3)cc2)cc1.O=C(O)C(F)(F)F | 96 | 7 | 43
COc1ccc2nc3cc(Cl)ccc3c(Nc3ccc(C(=O)O)cc3)c2c1.Cl | 94 | 95 | 0
Cl.Clc1ccc2c(NCCc3ccccc3)ccnc2c1 | 93 | 99 | 31
COc1ccc(C(=O)CC(=O)c2ccc(OC)cc2OC)c(OC)c1 | 98 | 0 | 1
O=C(/C=C/c1ccc(Cl)c(Cl)c1)NCCCCCCN1CCCN(C(=O)Nc2ccc(Cl)c(Cl)c2)CC1 | 100 | 8 | 25
COC(=O)c1ccc(NC(=O)c2ccc(CCN3CCC(c4nc(COCC(F)(F)F)c(-c5ccc(F)cc5)o4)CC3)cc2)cc1 | 89 | 37 | 22
O=C(/C=C/c1cccc(Cl)c1)N1CCC(C(O)CN2CCC3(CC2)CN(C(=O)/C=C/c2cccc(Cl)c2)c2ccccc23)CC1 (stereo not drawn) | 91 | 38 | 34
CC(=O)c1ccc(NC(=O)NNC(=O)c2ccc(CCN3CCC(c4nc(COCC(F)(F)F)c(-c5ccc(F)cc5)o4)CC3)cc2)cc1 | 96 | 27 | 17
Cc1noc(C)c1-c1cccc(CNCc2cccc(-c3csc(-c4nc5ccccc5[nH]4)c3)c2)c1.O=C(O)C(F)(F)F | 100 | 74 | 32
O=C(Nc1cc(Cl)cc(Cl)c1)c1cc(Cl)c(=O)n(Cc2ccc(Cl)cc2)c1 | 89 | 57 | 7
O=C(Nc1cccc(-c2ccc(-c3nc4ccccc4[nH]3)cc2)c1)Nc1ccc2c(c1)OCO2 | 90 | 8 | 20
CCOc1c(CNCCCNc2nc3ccccc3[nH]2)cc(I)cc1OC.Cl | 100 | 4 | 42
CCCn1c(O)nnc1SCC(=O)Nc1cc(C(F)(F)F)ccc1Cl | 96 | 94 | 0
Cc1ccc(C)c(Sc2ccc(NC(=O)CN3CCN(C(=O)c4ccco4)CC3)cc2)c1 | 96 | 93 | 28
CCC(C)C(COC(=O)c1cc(OC)c(OC)c(OC)c1)N(C)CCN(C)C(COC(=O)c1cc(OC)c(OC)c(OC)c1)C(C)CC.Cl (stereo not drawn) | 84 | 45 | 20

SMILES | Inhibition [1] [%] | Inhibition [2] [%] | Inhibition [3] [%]
N#Cc1ccc(N/C(=N\c2ccc(-c3ccccc3)cc2)NC2CCCc3ccccc32)c(O)c1 (stereo not drawn) | 99 | 98 | 0
Nc1ccnc(N2CCC(CCOc3cc(C(F)(F)F)nc4c(C(F)(F)F)cccc34)CC2)c1 | 98 | 17 | 35
COc1ccc2nccc(N(C)CC3(O)CCN(CC(O)c4ccc5c(c4)NC(=O)CS5)CC3)c2n1.Cl (stereo not drawn) | 100 | 0 | 1
Nc1cccc(CNCc2cccc(-c3cccc(-c4nc5cc(F)ccc5[nH]4)c3)c2)c1.O=C(O)C(F)(F)F | 100 | 82 | 5
COc1ccc(NC(=O)[C@H](Cc2ccccc2)Nc2cc(C)nc(NCCc3ccc(F)cc3)n2)cc1.O=C(O)C(F)(F)F | 100 | 82 | 17
Cl.O=c1nc(NCCCNCc2cc3c(Cl)cc(Cl)cc3[nH]2)[nH]c2ccsc12 | 96 | 11 | 62
COc1ccc(CNC2CCN(C)CC2)cc1-c1ccc(S(=O)(=O)NC2CCC2)c(C)c1.O=C(O)C(F)(F)F | 100 | 96 | 24
Cc1ccc(-n2nc(-c3ccccc3)c3cc(C(=O)NCCN)sc32)cc1 | 92 | 43 | 28
CN(C)CCN1CCN(Cc2cccc(-c3csc(-c4nc5ccccc5[nH]4)c3)c2)CC1.O=C(O)C(F)(F)F | 100 | 97 | 28
Cc1nc(C)c(-c2ccc(Oc3ccc(Cl)cc3Cl)cc2)c(O)c1Br | 98 | 94 | 3
COc1ccc(CNCCCCCCNCCc2ccc(Cl)cc2)cc1OC.Cl | 96 | 0 | 21
O=[N+]([O-])c1ccc2nccnc2c1 | 97 | 0 | 0
Cn1c(NC2CCN(CC3CCN(C(=O)/C=C/c4ccc(Cl)c(Cl)c4)CC3)CC2)nc2ccccc21 | 100 | 100 | 99
Cc1cc(O)c(C(C)C)cc1C1(c2cc(C(C)C)c(O)cc2C)OC(=O)c2ccccc21 | 95 | 18 | 8
COc1cc(Cc2cnc(N)nc2N)ccc1OCc1ccc(NC(C)=O)cc1 | 98 | 0 | 9
CCCCn1c(Sc2ccc(C#N)c([N+](=O)[O-])c2)nnc1-c1ccc(OC)cc1 | 93 | 61 | 12
CC(CNC(=O)c1cc2c(Cl)cc(Cl)cc2[nH]1)CNc1cc(=O)c2ccccc2[nH]1.O=C(O)C(F)(F)F (stereo not drawn) | 97 | 11 | 11
CCCC(CNCc1ccc(Cl)c(C(F)(F)F)c1)CNc1nc2cnccc2[nH]1.Cl (stereo not drawn) | 99 | 8 | 26
CC(=O)Nc1ccc(C(=O)Nc2cccc(-c3ccc(-c4nc5cc(F)ccc5[nH]4)cc3)c2)cn1 | 99 | 99 | 10

Reference: ChEMBL document CHEMBL1157539, “Thousands of chemical starting points for antimalarial lead identification” (Nature, 2010)
